Rows were chosen to be rich in hits. Some 2.4% of all compounds tested hit in one or more screens of this group.
Cruzain inh Det – blocks cruzain activity in presence of Triton detergent; Potency, µM, for the others: max response, negative = inhibition, hits mostly inhibitors; AID 1478; hit rate 0.43% among 200,000; purified cruzain, Z-FR-AMC fluorescence, 0.01% Triton;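 note: plate controls were neutral wells for no effect and buffer without enzyme for full effect; nearly all actives have a fitted effect of over 40% in size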
Target sequence (P25779 123-467 limits assumed): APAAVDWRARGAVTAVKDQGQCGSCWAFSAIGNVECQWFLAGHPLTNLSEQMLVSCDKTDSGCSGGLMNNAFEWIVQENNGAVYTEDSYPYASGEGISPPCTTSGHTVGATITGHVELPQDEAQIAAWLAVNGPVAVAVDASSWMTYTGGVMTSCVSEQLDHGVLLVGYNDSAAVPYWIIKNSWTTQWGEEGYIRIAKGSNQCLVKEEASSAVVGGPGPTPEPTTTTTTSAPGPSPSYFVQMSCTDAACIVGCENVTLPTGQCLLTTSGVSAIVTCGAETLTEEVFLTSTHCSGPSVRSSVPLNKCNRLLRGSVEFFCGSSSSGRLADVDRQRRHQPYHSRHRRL
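Steps: dispense cruzain (1.5 nM final) in acetate buffer pH 5.5 with DTT and 0.01% Triton X-100; pin-transfer compounds; incubate 15 min RT; add Z-FR-AMC (2 uM final); read fluorescence every 30 s, using the 60 s intensity change.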
Cruzain inh noDet – inhibitors of Trypanosoma cruzi cruzain without detergent; P25779; purified cruzain, Z-FR-AMC fluorescence, no detergent; Potency, µM, for inactives: max response, negative = inhibition, hits mostly inhibitors; hit rate 2.3% among 200,000;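 note: plate controls were enzyme without inhibitor for no effect and buffer without enzyme for full effect; nearly all actives have a fitted effect of over 40% in size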
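Detergent-free condition (0.00005% Triton X-100) in acetate buffer pH 5.5 with DTT. 1.5 nM enzyme and compound were pre-mixed 15 min, then 2 uM Z-FR-AMC substrate added; reaction progress from fluorescence change between first and third reads (60 s).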
* marks the source's active call; other numbers are inactive results. Calls come from the whole dose curve; as a rule, active = well fitted curve in the direction sought with a large enough effect; inconclusive = small, poorly fitted or top-dose-only effect, or another doubt; inactive = no such curve, though single readings can be large; an effect the other way counts as inactive or inconclusive. Potency is the fitted concentration of half-maximal effect.

For O=C(NCCCc1nc2ccccc2n1Cc1cccc(Cl)c1)C1CCCCC1 the results were Cruzain inh Det -10% and Cruzain inh noDet 2%.
`COc1ccc(/C=C/C(=O)Nc2nc(-c3cccs3)ns2)cc1OC` gave Cruzain inh Det -6% and Cruzain inh noDet inconclusive.
Screening COc1cccc(O)c1O returned Cruzain inh Det 3% and Cruzain inh noDet -11%.
CCn1c(SCC(=O)Nc2oc(-c3ccccc3)c(-c3ccccc3)c2C#N)nnc1-c1cc(OC)cc(OC)c1 was read as Cruzain inh Det 5% and Cruzain inh noDet 7.9µM*.
For Cc1cc(Br)ccc1NC(=O)c1ccccc1-c1ccccc1 the results were Cruzain inh Det -8% and Cruzain inh noDet 10%.
CC1=N/C(=C\c2ccc([N+](=O)[O-])cc2)C(=O)N1c1ccc(Br)c(C)c1 was read as Cruzain inh Det -3% and Cruzain inh noDet 7.9µM*.
Screening COc1ccc2cc3cc(C(=O)Nc4cc(C)c(Cl)cc4OC)oc3nc2c1 returned Cruzain inh Det 1% and Cruzain inh noDet 3%.
`O=C(CN1C(=O)/C(=C\c2ccc(F)cc2)Oc2ccccc21)NCc1ccco1` gave Cruzain inh Det 25µM* and Cruzain inh noDet 25µM*.
Screening Cc1ccn2cc(CCNS(=O)(=O)c3ccc(F)c(C(F)(F)F)c3)nc2c1 returned Cruzain inh Det -5% and Cruzain inh noDet 25µM*.
`Cc1cc(C(=O)CSc2nc(N)cc(=O)[nH]2)c(C)n1CCc1ccc(F)cc1` gave Cruzain inh Det 1% and Cruzain inh noDet 25µM*.
Screening CCOC(=O)CSc1nc2cc(C(=O)NCc3ccco3)ccc2c(=O)n1C1CCCCC1 returned Cruzain inh Det 0% and Cruzain inh noDet inconclusive.
Screening O=C(NCc1ccc(Cl)cc1)c1ccc(Cn2cc(C(F)(F)F)ccc2=O)cc1 returned Cruzain inh Det -8% and Cruzain inh noDet 5%.
Cc1cccc(OCc2nc(-c3ccc(-n4cccc4)cc3)no2)c1 was read as Cruzain inh Det 2% and Cruzain inh noDet 20µM*.
Cc1nc(NC(=O)c2cccc(-c3cc4ccccc4oc3=O)c2)ccc1Br was read as Cruzain inh Det -11% and Cruzain inh noDet 20µM*.
For O=C(Nc1nc(-c2ccncc2)cs1)c1ccc(S(=O)(=O)N2CCOCC2)cc1 the results were Cruzain inh Det 1% and Cruzain inh noDet 5%.
O=C1c2cccc3cccc(c23)C(=O)N1OS(=O)(=O)c1ccccc1 was read as Cruzain inh Det -13% and Cruzain inh noDet 0%.
Screening Cc1ccc(C(=O)NCCc2nc3ccccc3[nH]2)cc1[N+](=O)[O-] returned Cruzain inh Det 4.5µM* and Cruzain inh noDet 16%.
`O=C(Nc1ccc(Cl)cc1)Nc1nnc(Cc2ccc([N+](=O)[O-])cc2)s1` gave Cruzain inh Det -2% and Cruzain inh noDet 7.9µM*.
`Cc1ccc(C(=O)/C=C\C(=O)c2ccc(C)cc2)cc1` gave Cruzain inh Det -9% and Cruzain inh noDet -21%.
COc1ccc(CCNC(=O)c2ccc3nc(Cc4ccccc4)oc3c2)cc1OC was read as Cruzain inh Det 1% and Cruzain inh noDet inconclusive.
`CCc1cccc(NC(=O)CCn2nc(C)cc2C)c1` gave Cruzain inh Det -1% and Cruzain inh noDet 10%.
`COc1ccc(/C=N/NC(=O)c2cccnc2)cc1CSc1nc2ccccc2s1` gave Cruzain inh Det -6% and Cruzain inh noDet inconclusive.
CCc1ccc(NC(=O)CSc2ccnc(=O)[nH]2)cc1 was read as Cruzain inh Det 0% and Cruzain inh noDet -9%.
For Cc1sc2nc(SCc3nc(-c4ccccc4)no3)n(-c3ccccc3)c(=O)c2c1C the results were Cruzain inh Det -3% and Cruzain inh noDet 25µM*.
Screening CO[C@@H]([CH2][Hg])CN1C(=O)c2ccccc2S1(=O)=O.Cn1c(=O)c2nc[nH]c2n(C)c1=O returned Cruzain inh Det 2% and Cruzain inh noDet -1%.
For O=c1cnc2cnc(Nc3ccccc3)nc2n1Cc1cccs1 the results were Cruzain inh Det -7% and Cruzain inh noDet -13%.
`CS(=O)(=O)N(CC(=O)NCCSCc1ccccc1)c1cc(C(F)(F)F)ccc1Cl` gave Cruzain inh Det -6% and Cruzain inh noDet 14%.
CCOC(=O)c1sc(N(Cc2ccccc2)C(=O)COC(=O)c2ccccc2O)nc1C was read as Cruzain inh Det -7% and Cruzain inh noDet -16%.
`S=c1[nH]cc(-c2ccccc2)n1-c1cccc(Cl)c1` gave Cruzain inh Det -3% and Cruzain inh noDet -12%.
Screening O=C(OCc1cccc2ccccc12)C1CC(=O)N(c2ccccc2)C1 (stereo not given) returned Cruzain inh Det -2% and Cruzain inh noDet -1%.
Screening Cc1cc(O)c(C(C[N+](=O)[O-])c2ccc(Cl)cc2)c(=O)o1 (stereo not given) returned Cruzain inh Det 0% and Cruzain inh noDet -15%.
COc1ccc(N2C(=O)CS(=O)(=O)C23C(=O)N(Cc2ccccc2F)c2ccccc23)cc1Cl (stereo not given) was read as Cruzain inh Det -2% and Cruzain inh noDet 2µM*.
